Reference: PubChem BioAssay (Tox21)
Values joined by “and” are separate entries in the source; they are usually repeats but may differ in a detail not shown here. Identical values can stand only once. Inconclusive results are not listed. Entries that show only a call come without a potency. More than one record can exist for a structure, and the calls need not agree. Active and inactive are the calls of the source. Calls come from the whole dose curve. Residues, ends and D or L forms follow the SMILES beside them.

assay: qHTS assay for small molecule agonists of the p53 signaling pathway - cell viability (AID 651633); details: p53RE-bla HCT-116 viability, ATP luminescence, 16 h; series mostly up to 83.3 µM; note: nearly all actives have a fitted effect of over 30% in size
Description: National Center for Advancing Translational Sciences [NCATS]
NIH Chemical Genomics Center [NCGC]
U.S. Environmental Protection Agency [EPA]
National Institutes of Environmental Health Sciences [NIEHS]
National Toxicology Program [NTP]
U.S. Food and Drug Administration [FDA]
p53, a tumor suppressor protein, is activated following cellular insult, including DNA damage and other cellular stresses. The activation of p53 regulates cell fate by inducing DNA repair, cell cycle arrest, apoptosis, or cellular senescence. The activation of p53, therefore, is a good indicator of DNA damage and other cellular stresses. […] The activation of the reporter gene under culture conditions can be detected by fluorescence intensity. This cell line was used to screen the Tox21 compound library in a 1536-well plate format and to identify agonists that activate the p53 signaling pathway.
Tox21 Assay Protocol Summary:
The p53RE-bla cells were dispensed at 4,000 cells/5 ul/well in 1536-well black wall/clear bottom plates using a Multidrop dispenser. After the assay plates were incubated at a 37 C/5% CO2 incubator for 5 hours, 23 nL of compounds dissolved in DMSO, positive controls or DMSO only was transferred to the assay plate by a pin tool. The plates were incubated at 37 C for 16 hours. After 1 uL of LiveBLAzerTM B/G FRET substrate was added using a Flying Reagent Dispenser, the plates were incubated at room temperature for 2 hours, and fluorescence intensity was measured by an Envision plate reader.
For cell viability readout that measures cytotoxicity, 4 ul/well of CellTiter-Glo reagent was added into the assay plates using a Flying Reagent Dispenser. After 30 min incubation at room temperature, the luminescence intensity in the plates was measured using a ViewLux plate reader.
Potency is the fitted concentration of half-maximal effect.

Compound | Potency
COC(=O)[C@H](Cc1ccccc1)NC(=O)[C@@H](N)CC(=O)O (H-Asp-Phe-OMe) | inactive
Cc1ccccc1C(OCCN(C)C)c1ccccc1 (stereo not given) | inactive
C1N2CN3CN1CN(C2)C3 | inactive
CC(=O)OCC(COC(C)=O)OC(C)=O | inactive
O=C(O)CCC(=O)O | inactive
O=C(c1ccccc1)c1ccccc1 | inactive
Nc1ccc(S(=O)(=O)Nc2nccs2)cc1 | inactive
CC(O)CN(CCN(CC(C)O)CC(C)O)CC(C)O (stereo not given) | inactive
O=C1CN(/N=C/c2ccc([N+](=O)[O-])o2)C(=O)N1 | inactive
Nc1ccc(C(=O)O)cc1 | inactive
O=c1cc[nH]c(=S)[nH]1 | inactive
CC(O)CO (stereo not given) | inactive
Nc1ccc(S(=O)(=O)c2ccc(N)cc2)cc1 | inactive
C[C@]12C=CC(=O)C=C1CC[C@@H]1[C@@H]2[C@@H](O)C[C@@]2(C)[C@H]1CC[C@]2(O)C(=O)CO | inactive
NC(=O)c1cnccn1 | inactive
CCCC(O)C(CC)CO (stereo not given) | inactive
O=C(O)c1[nH]n(-c2ccc(S(=O)(=O)O)cc2)c(=O)c1N=Nc1ccc(S(=O)(=O)O)cc1 | inactive
Cn1c(=O)c2[nH]cnc2n(C)c1=O | inactive
N=C(N)c1ccc(OCCCCCOc2ccc(C(=N)N)cc2)cc1 | inactive
CCC1(c2ccccc2)C(=O)NCNC1=O | inactive

Compound | Potency
OCCc1ccccc1 | inactive
O=C(O)CCCCC(=O)O | inactive
CCCCCCCCCCCCCCCC(=O)O | inactive
CC(C)[C@@H]1CC[C@@H](C)C[C@H]1O | inactive
O=C(c1ccccc1)C(O)c1ccccc1 (stereo not given) | inactive
Cc1noc(NS(=O)(=O)c2ccc(N)cc2)c1C | inactive
CCCCC1C(=O)N(c2ccccc2)N(c2ccccc2)C1=O | inactive
CCCCOC(=O)CC(CC(=O)OCCCC)(OC(C)=O)C(=O)OCCCC | inactive
CNC[C@H](O)c1cccc(O)c1 | inactive
c1ccc2[nH]ccc2c1 | inactive
NC(N)=NC(=O)c1nc(Cl)c(N)nc1N | inactive
Cc1ccc(S(=O)(=O)NC(=O)NN2CCCCCC2)cc1 | inactive
O=C(O)c1cc(N=Nc2ccc(S(=O)(=O)Nc3ccccn3)cc2)ccc1O | inactive
CCCCC(CC)COC(=O)/C=C/c1ccc(OC)cc1 (stereo not given) | inactive
NC(=O)NC1NC(=O)NC1=O (stereo not given) | inactive
C/C=C/c1ccc(OC)cc1 | inactive
CC(O)C(=O)O (stereo not given) | inactive
Oc1ccc(/C=C/c2cc(O)cc(O)c2)cc1 | inactive and 54.5 µM (active)
O=C(O)CS | inactive
COc1ccc2[nH]cc(CCNC(C)=O)c2c1 | inactive
